# Screens as filed in PubChem BioAssay.
# Only some compounds are listed: those with a hit (about 7.8% of all), similar ones and a draw of the others.
# HCV inh: blocks hepatitis C virus. Huh7.5.1 HCVcc-Cre infection, luciferase reporter, 44 h. hit rate 3.4% among 340,000. Potency, µM (series often up to 41.8 µM), without a hit: top-dose activity change, negative = inhibition, hits mostly inhibitors. AID 651820; active = well fitted inhibition curve with a large enough effect; inconclusive = small, poorly fitted or top-dose-only effect, or another doubt; inactive = no such curve, though single readings can be large or run the other way; note: potency is the fitted concentration of half-maximal effect
#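 Cells seeded at 1,000/well and cultured 4 h, then compounds added followed by HCVcc-Cre virus (~0.5 moi). After 44 h further culture, luciferase substrate was added, plates held 15 min at room temperature, and luminescence read for 15 sec.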
# Marburg entry inh: inhibitors of Marburg virus binding or cell entry. Potency, µM (top dose mostly 37.8 µM), for inactives: at the highest dose activity change, negative = inhibition, usual class: inhibitors. hit rate 1.8% among 300,000. Marburg virus pseudotyped entry inhibition, cell reporter; calls by dose curve; tested in HEK293 cells; note: potency is the fitted concentration of half-maximal effect
# VACV Venus inh: vaccinia inhibition (Venus reporter). hit rate 0.46% among 330,000. Potency, µM (top dose mostly 36.5 µM), for the others: at the highest dose activity change, negative = inhibition, most hits filed as inhibitors. Vaccinia virus Venus reporter expression, fluorescence; calls by dose curve; tested in A549 cells; note: potency is the fitted concentration of half-maximal effect; nearly all actives have a fitted effect of over 30% in size
# VACV mCherry inh: vaccinia inhibition (mCherry reporter). Vaccinia virus mCherry reporter infection, fluorescence. Potency, µM (doses to about 36.5 µM), without a hit: at the top dose activity change, negative = inhibition, usual class: inhibitors. hit rate 0.63% among 310,000. AID 720579; calls by dose curve; tested in A549 cells; note: potency is the fitted concentration of half-maximal effect; nearly all actives have a fitted effect of over 35% in size
# Lassa entry inh: Lassa virus entry inhibition. Lassa virus pseudotype entry inhibition, cell reporter. Potency, µM (titrated, usually from 37.9 µM), for the others: at the top dose activity change, negative = inhibition, most hits filed as inhibitors. hit rate 1.2% among 300,000; calls by dose curve; tested in HEK293 cells; note: potency is the fitted concentration of half-maximal effect; nearly all actives have a fitted effect of over 50% in size
# HCMV inh: human cytomegalovirus inhibition; HFF cells, HCMV-luciferase reporter, 72 h; hits give low values; activity change, negative = inhibition, % at 57.5 µM; hit rate 4.5% among 410,000; in the data active = activity change below about -60%; inconclusive = no clear call, values can overlap the other calls; inactive = above about -39%
#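 Two compound doses tested in HFFs infected with HCMV-luciferase, MOI 1 PFU/cell, 72 h at 37C. Lysate luminescence read with OneGlo; data normalized against buffer-only and 10uM Salinomycin inhibitor controls.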
# * marks the source's active call; other numbers are inactive results; i = inactive; u = inconclusive; x = not tested or not shown; + = active, no number; ! = not active in a repeat; [ ] = dose if it differs, or a comment. % is set by controls: 0 for no effect and ±100 for the full control effect.
SMILES,HCV inh,Marburg entry inh,VACV Venus inh,VACV mCherry inh,Lassa entry inh,HCMV inh
COc1ccc(NC(=O)c2cc(CC(C)C)nc3ccccc23)cc1,u,x,x,x,x,-77.2*
O=S1(=O)CC(N2CC=CC2)CN1C1CCCCC1 (centres undefined),x,u,-5.2%,45.2%,x,-1.9
Cn1c(=O)c(C(=O)CCl)c(N)n(Cc2ccccc2)c1=O,u,-15.8%,12.6µM*,u,-8.2%,25.6
CC(C)=CCC/C(C)=C/CO/N=C1\C[C@@H](O)[C@@H](O)[C@@H]2[C@@H]3C(=O)N(C[C@@H]4CCCO4)C(=O)[C@@H]3CC[C@H]12,x,-5.0%[14.2 µM],x,x,x,x
CCOP(=O)(OCC)c1nc(-c2ccc(C)cc2)oc1NCc1ccccc1,-21.8%,u,-0.1%,-22.2%,-15.2%,-60.6*
N#Cc1ccc(CN2CCN(C(=O)CC(NC(=O)c3ccccc3)c3ccccc3)CC2)cc1 (centres undefined),-11.4%,-14.1%[46.1 µM],-2.9%,-21.0%,1.0%[46.1 µM],30.0
Cc1ccccc1NS(=O)(=O)c1ccc(C(=O)NCC(c2ccco2)N(C)C)cc1 (centres undefined),-7.6%,-18.1%,-18.4%,-5.2%,-1.5%,-16.6
Cc1cc(C)cc(NC(=O)NCCn2nnc3cc(S(=O)(=O)N(C)C)ccc32)c1,x,x,-10.2%,-8.5%,2.5%[46.1 µM],-13.4
CCc1ccc(-c2cc(C)no2)cc1S(=O)(=O)NCCCN1CCN(c2ccccc2)CC1,2µM*,x,10.4%[7.34 µM],-7.1%[7.34 µM],x,u
COc1ccc(NC(=O)CSc2nc(-c3cc(OC)c(OC)c(OC)c3)[nH]c2-c2ccc(F)cc2)cc1,x,u,-24.3%,-20.2%,-23.8%[46.1 µM],127.9
O=C(Nc1cccc2ncccc12)c1ccc([N+](=O)[O-])o1,25.1µM*,u,u,u,u,-99.8*
NC(=O)[C@@H]1CC2(CC(c3cccc(NC(=O)CC(c4ccccc4)c4ccccc4)c3)=NO2)CN1C(=O)c1ccc(Cl)cc1 (some centres undefined),u,x,u,u,x,-72.4*
CN=C1S/C(=C\c2ccc(N3CCOCC3)cc2C)C(=O)N1C,-6.3%,5.8%,0.0%,-14.2%,1.8%,54.1
CN(C)CCP(=O)(c1ccccc1)c1ccccc1,-8.2%,-1.4%[46.1 µM],-8.9%,-11.4%,17.5%[46.1 µM],-18.3
COc1ccc(-c2cn[nH]c2-c2ccc(OCc3ccccc3)cc2O)cc1,u,u,-22.4%,u,3.55µM*,-71.4*
CCn1c2ccccc2c2cc(NC(=O)c3cccc([N+](=O)[O-])c3)ccc21,2.24µM*,u,-28.8%,-22.4%,-15.1%,28.1
CCOc1ccccc1/C=C/c1onc(C)c1S(=O)(=O)N1CCC(C(=O)N(CC)CC)CC1,u,x,-25.3%,-7.3%,u,+!
CCOC(=O)c1c(-c2ccccc2)oc2ccc(N(C(C)=O)S(=O)(=O)c3ccccc3)cc12,x,8.3%[46.1 µM],-12.3%,-19.4%,-8.3%[46.1 µM],9.0
CCOC(=O)N1CCN(C(=O)c2ccccc2NC(=O)COc2ccccc2)CC1,u,-13.2%[46.1 µM],-2.2%,i,-18.3%,-60.2*
C=Cn1cc[n+](CC(=O)c2cccs2)c1,6.5%,x,x,x,x,18.8
COc1ccccc1-c1ccc2ncnc(N3CCN(C)CC3)c2c1,x,x,0.0%,i,x,x
CC(C)S(=O)(=O)c1csc(NC(=O)Nc2cc(Cl)ccc2Cl)c1Cl,12.6µM*,u,-18.9%,-3.7%,u,25.0
CCN(CC)c1ccc(C(=O)NNC(=O)c2ccc3c(=O)n4c(nc3c2)CCC4)cc1,-0.5%,x,x,x,x,-10.3
COc1ccc(-c2cc(C)no2)cc1S(=O)(=O)NCc1cccs1,x,x,-22.8%,u,-18.5%[46.1 µM],0.0
COc1ccc(/C=C2\Cc3ccccc3C2=O)cc1OC,-14.9%,x,-18.0%,-9.5%,x,u
SMILES,HCV inh,Marburg entry inh,VACV Venus inh,VACV mCherry inh,Lassa entry inh,HCMV inh
CN(C)CC(C)(O)c1ccc2c(c1)CN(C(=O)c1ccc(-n3cccn3)cc1)CCO2 (centres undefined),x,x,10.1%,-6.2%,x,x
CC1CC(C)CN(CCCNC(=O)c2ccc(CS(=O)(=O)Cc3ccccc3F)o2)C1 (centres undefined),-0.7%,1.8%,-11.2%,x,-2.2%,-73.1*
COc1ccc(-c2csc(NC(=O)c3ccccc3F)n2)cc1,5.3%,x,x,x,x,-37.5
O=C(N[C@H]1CC[C@@]23CCCN2C(=O)CCC[C@H]3[C@H]1Cc1ccccc1)C1CCC1,x,x,x,x,x,12.0
CCCCOc1ccccc1Cn1c(=O)sc2ccccc21,x,u,-5.7%,-4.9%,u,-2.5
CC(=O)CCC(C)=O,17.8%,x,u,12.6µM*,x,5.4
O=C(COc1ccccc1)NCC(=O)N/N=C/c1cc(Br)ccc1OCc1ccccc1,u,8.91µM*,-10.6%,i,u,12.7
CCN(CC)S(=O)(=O)c1ccc(C(=O)NCc2ccc(C)cc2)cc1,0.3%,-25.7%[46.1 µM],-13.9%,-10.5%,18.3µM*,-1.7
Cc1cccc(Cn2c(=O)n(Cc3ccc4c(c3)OCO4)c(=O)c3oc4ccccc4c32)c1,x,x,-3.5%,-2.5%,-1.0%[46.1 µM],5.1
CCC(O)CC(C(=O)NNc1ccccc1)C(=O)NNc1ccccc1 (centres undefined),-6.0%,2.51µM*,-8.0%,-13.9%,u,-37.8
CCCCOc1ccccc1C(=O)Nc1nonc1-c1ccccc1,x,1.1%[46.1 µM],-19.1%,i,2.8%[46.1 µM],-99.5*
Cc1ccc(OCC(=O)NC2CC(C)(C)NC(C)(C)C2)c(C)c1,-2.9%,-3.6%[46.1 µM],-7.7%,2.1%,-20.6%[46.1 µM],-3.8
COCCNC(=O)c1ccc(-n2c(-c3ccccc3)cc3c2CCC(C)C3)cc1 (centres undefined),x,x,u,u,2.7%[46.1 µM],-101.1*
O=C(C1CCCCC1)N1C[C@@H](n2cc(-c3ccc(F)cc3)nn2)[C@@H](O)C[C@@H]1c1ccccc1,x,x,x,x,-2.3%[46.1 µM],x
Cc1cc(C)cc(-c2nnc(SCC(=O)N3CCN(C(=O)c4ccco4)CC3)o2)c1,u,4.5%,u,8.91µM*,-22.9%,-9.5
COc1cc(C2CC(=O)c3cnc(N4CCN(CCO)CC4)nc3C2)cc(OC)c1OC (centres undefined),x,-8.6%[46.1 µM],2.2%,-4.9%,-21.0%[46.1 µM],8.2
Cc1ccc2c(c1)/C(=C/c1ccco1)C(=O)N2,11.2µM*,u,-20.8%,-24.7%,-26.9%[46.1 µM],19.3
COc1ccc(C(=O)NCCCNC(=O)c2cccnc2)cc1OC,0.8%,2.2%[46.1 µM],8.4%,7.5%,5.9%[46.1 µM],-6.8
COc1cccc(/C=N/Nc2ccc([N+](=O)[O-])cn2)c1O,1.12µM*,u,u,1.12µM*,u,-98.2*
COc1ccccc1OCCOCCOc1ccc(C)cc1[N+](=O)[O-],-20.7%,11.1%,-21.3%,-7.9%,-6.4%,5.9
CN1CCN(Cc2cc(Cl)c3cccnc3c2OC(=O)c2cccs2)CC1,u,u,u,11.2µM*,-21.8%,u
C/C(=N\NC(=O)c1cc(-c2cccnc2)nc2ccccc12)c1ccccc1O,3.98µM*,10µM*,u,u,u,-101.9*
CCC1(C2CCN(C(=O)c3ccc(C)c(C)c3)CC2)NC(=O)N(CCc2scnc2C)C1=O (centres undefined),x,x,-6.5%,i,x,x
CCOC(=O)C1CCN(Cc2ccc(O)c3ncccc23)CC1,10µM*,u,x,x,-24.9%,u
